Screening data as filed in PubChem BioAssay.
Only some compounds are listed: those with a hit (about 11% of all), similar ones and a draw of the others.
VACV mCherry inh: vaccinia inhibition (mCherry reporter); Vaccinia virus mCherry reporter infection, fluorescence; 0.63% of 310,000 active; Potency, µM (series often up to 36.5 µM), without a hit: top-dose activity change, negative = inhibition, most hits filed as inhibitors; calls by dose curve; tested in A549 cells; further: on the % scale 0 is the no-effect control and ±100 the full control effect; nearly all actives have a fitted effect of over 35% in size
Pf growth 48h: inhibits P. falciparum growth in the first generation, 48 h | P. falciparum luciferase growth in erythrocytes, 48 h | Potency, µM (series often up to 28.7 µM), without a hit: top-dose activity change, negative = inhibition, actives largely listed as inhibitors | 5.9% of 310,000 active; further: on the % scale 0 is the no-effect control and ±100 the full control effect
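Erythrocytes infected with P. falciparum carrying an integrated firefly luciferase reporter (2% hematocrit, 0.1% parasitemia final) were exposed to compounds in RPMI 1640 with 0.5% Albumax at 37 C, 5% CO2. Growth inhibition was scored as reduced luminescence.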
Pf growth 96h: P. falciparum growth inhibition at 96 hour, primary screen for plastid delayed-death inhibitors; P. falciparum luciferase reporter growth, 96 h; Potency, µM (doses to about 28.7 µM), for the others: top-dose activity change, negative = inhibition, most hits filed as inhibitors; 6.9% of 320,000 active; further: on the % scale 0 is the no-effect control and ±100 the full control effect
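Compounds incubated with erythrocytes infected by luciferase-expressing P. falciparum (2% hematocrit, 0.05% parasitemia final) for 96 hours, 37 C in 5% CO2. Growth inhibition scored as decreased luciferase luminescence.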
HCV inhibitor: HCV inhibition; Huh7.5.1 HCVcc-Cre infection, luciferase reporter, 44 h; Potency, µM (series often up to 41.8 µM), inactives show at the highest dose activity change, negative = inhibition, most hits filed as inhibitors; 3.4% of 340,000 active; AID 651820; further: on the % scale 0 is the no-effect control and ±100 the full control effect
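1,000 cells/well; 4 h culture; + compound; + HCVcc-Cre (~0.5 moi); 44 h; luciferase substrate, RT 15 min; read 15 sec.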
NS1 inh: blocks influenza NS1 protein function. Potency, µM (highest dose often 46.1 µM), inactives show at the top dose activity, positive = more growth. 0.4% of 270,000 active. AID 2326; calls by dose curve; further: actives are rising curves; nearly all actives have a fitted effect of over 50% in size
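A cell-based growth assay was used: compounds that relieve NS1-induced slow growth of budding yeast raise OD600. Assay medium was yeast nitrogen base with ammonium sulphate and -URA supplement, pH 6.0, with 2% galactose.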
VACV Venus inh: inhibitors of vaccinia virus (Venus reporter); Potency, µM (doses to about 36.5 µM), for inactives: at the top dose activity change, negative = inhibition, most hits filed as inhibitors; 0.46% of 330,000 active; Vaccinia virus Venus reporter expression, fluorescence; calls by dose curve; tested in A549 cells; further: on the % scale 0 is the no-effect control and ±100 the full control effect; nearly all actives have a fitted effect of over 30% in size
Numbers without * were called inactive; i = inactive; ? = inconclusive; . = no result given; [ ] = dose if it differs, or a comment. Unless noted, the call rests on the fitted dose curve; in most records, active means well fitted inhibition curve with a large enough effect; inconclusive means small, poorly fitted or top-dose-only effect, or another doubt; inactive means no such curve, though single readings can be large or run the other way. Potency means the concentration at half of the fitted maximal effect.

SMILES	VACV mCherry inh	Pf growth 48h	Pf growth 96h	HCV inhibitor	NS1 inh	VACV Venus inh
COc1ccc(CC(=O)OCC(=O)Nc2ccc(Cl)c(S(=O)(=O)N(C)C)c2)cc1	.	6%	-1%	14%	-3%	.
Cc1ccc(C)c2[nH]c(=O)c(CN(CCN3CCCC3)C(=O)Nc3ccc(F)cc3)cc12	.	4.1µM*	?	?	6%	-16%
CC1(C)Cc2c(sc3c2c(=N)n(Cc2ccco2)c(=O)n3Cc2ccccc2)CO1	-5%	9.3µM*	-21%	?	-30%	-10%
COc1cc(NC(=O)C(C)Oc2ccccc2)c(OC)cc1NC(=O)c1ccccc1 (stereo unspecified)	-12%	10µM*	?	?	-40%	-26%
COc1ccc(C(c2c(C)n(C)n(-c3ccccc3)c2=O)c2c(C)n(C)n(-c3ccccc3)c2=O)c(OC)c1OC	-13%	?	10µM*	21%	8%	-11%
CN1CCN(c2ccc(CNS(=O)(=O)c3ccc(Cl)cc3)cc2)CC1	i[7.34 µM]	-8%	5%	-18%	-4%	1%[7.34 µM]
O=C(NCCc1ccc(F)cc1)Nc1ccc([N+](=O)[O-])cc1	i	?	-5%	?	-92%	-19%
Nc1cc(Cl)ccc1N1CCCCCC1	-17%	2.6µM*	-125%[5.75 µM]	11%	.	-4%
CCc1nnc(NC(=O)CSc2nc(-c3ccc(F)cc3)cc(-c3ccccc3)c2C#N)s1	.	30%	14%	12%	21%	.
COC(=O)c1sc(S(=O)(=O)NCc2ccccc2)c(C(=O)OC)c1C	.	3%	6%	-22%	-9%	.
CN1CCN(c2ccc(N)c(N3CCN(C)CC3)c2)CC1	.	.	.	0%	-3%	-13%
c1ccc2c(N3CCOCC3)nc(-c3ccncc3)nc2c1	.	9.3µM*	-14%	?	-2%	17%
COc1ccc(NC(=O)Nc2nnc(CC(=O)NCc3ccccc3)s2)cc1	.	0%	36%	-13%	9%	.
CCCCCC1CCC(c2ccc(C(N)=O)cc2)CC1 (stereo unspecified)	.	1%	2.9µM*	-4%	4%	-8%
Cc1ccc2[nH]c(=O)c(CN(CCN3CCOCC3)C(=O)Nc3ccccc3F)cc2c1	i	?	7%[5.75 µM]	-1%	-24%	-8%
Cn1c(=O)[nH]c(=O)c2c1nc(N1CCCC1)n2CCCSc1nnnn1-c1ccccc1	-26%	?	6.6µM*	15%	4%	-21%
O=C1C(=O)N(c2ccccn2)C(c2ccc(Br)cc2)/C1=C(/O)c1ccc(Br)cc1 (stereo unspecified)	.	8%	3%	2%	-17%	.
CC1OC(OC2C=C3CCC4C(CCC5(C)C(c6ccc(=O)oc6)CCC45O)C3(C)CC2)C(O)C(OC2OC(CO)C(O)C(O)C2O)C1O (stereo unspecified)	0.28µM*	.	.	16µM*	.	0.0032µM*
CCCCc1cc(=O)oc2cc(C)cc(OC(C)C(=O)NCC3CCC(C(=O)O)CC3)c12 (stereo unspecified)	0%	?	9.3µM*	?	5%	-6%
O=C(N/N=C/c1cc([N+](=O)[O-])ccc1O)c1cccc2ccccc12	.	13µM*	27%	.	-4%	.
Cc1ccccc1-n1c(=O)cc(NCC2CCCO2)[nH]c1=O (stereo unspecified)	-11%	-6%	6.6µM*	17%	6%	-14%
CC(C)N(CCc1ccncc1)C(=O)Nc1ccc(F)cc1	-21%	.	?	-2%	?	-5%
COC(=O)[C@@H](CC(C)C)NS(=O)(=O)N(Cc1ccccc1)[C@@H](CC(C)C)C(=O)OC	-5%	13µM*	?	-17%	.	-26%
NS(=O)(=O)c1ccc(N=Nc2ccc[nH]c2=O)cc1	.	.	.	.	17%	.
COc1cccc(NC(=O)C2CCN(S(=O)(=O)c3ccc4c(c3)NC(=O)C(C)S4)CC2)c1 (stereo unspecified)	i	?	26%	?	11%	-24%
SMILES	VACV mCherry inh	Pf growth 48h	Pf growth 96h	HCV inhibitor	NS1 inh	VACV Venus inh
O=C(Nc1ccc(F)cc1)N1CCN2C(=O)c3ccccc3C12c1ccccc1 (stereo unspecified)	i	.	13µM*	1%	4%	-18%
O=C(N=C1SC2CS(=O)(=O)CC2N1Cc1ccc(F)cc1)C1CC1 (stereo unspecified)	i	15%	19%	3%	-2%	-4%
CCCCOc1ccc(Br)cc1/C(C)=N/NC1=NCCN1	.	4.7µM*	-10%	3.2µM*	-22%	6.3µM*
CCCNCC1C(Oc2ccc(Cl)cc2)C(=O)N1c1ccccc1C (stereo unspecified)	-22%	10µM*	7%	-21%	-16%	-6%
O=C(NCc1ccccc1)C(c1ccc(F)cc1)N(Cc1ccc2c(c1)OCO2)C(=O)Cn1nnc(-c2cccs2)n1 (stereo unspecified)	.	10µM*	89%	?	4%	.
O=C(NCCC1=CCCCC1)C1CCCN(S(=O)(=O)c2cccc3cccnc23)C1 (stereo unspecified)	-29%	.	9%	?	-42%	-27%
COc1ccc(C2c3[nH]c4ccccc4c3CCN2Cc2ccoc2)c(F)c1 (stereo unspecified)	.	?	?	-22%	-4%	.
COc1ccccc1-c1cn(-c2ccccc2)c(=S)[nH]1	.	.	?	-16%	-7%	.
Cc1ccccc1C(=O)N1CCN(c2ccc(NC(=S)NC(=O)c3cccs3)cc2)CC1	.	9.3µM*	-3%	?	?	.
Cc1ccccc1C(=O)NNC(=O)C1CCN(c2ncccn2)CC1	-1%	10%	-10%	5%	4%	9%
CCCc1nc2ccccc2c(C(=O)OCC(=O)Nc2ccc(S(=O)(=O)N3CCOCC3)cc2)c1CC	.	15µM*	.	8.9µM*	-2%	.
C#CCN(CC=C)C(=O)c1ccc(OC2CCN(S(=O)(=O)N(C)C)CC2)cc1	.	2%	?	?	4%	.
N#Cc1ccc2c(c1)C[C@]1(CCCCN3C(=O)c4ccccc4C3=O)Oc3c(c(=O)oc4ccccc34)C2O1	.	1.7µM*	-19%[5.75 µM]	.	2%	.
CC(=O)Nc1cc([N+](=O)[O-])ccc1N1CCOCC1	i	-6%	17%	4%	.	1%
Cc1ccc(-c2nc(P(=O)(c3ccccc3)c3ccccc3)c(N3CCOCC3)o2)cc1	.	10µM*	10µM*	?	-5%	.
CCn1ccnc1CN1CCN(CCC(C)C)C(CCO)C1 (stereo unspecified)	-18%	4%	12µM*	7%	2%	-2%
CC(=O)Oc1ccc(/C=C2/C(=O)N(c3ccccc3)N=C2C)cc1	-29%	-18%	36%	12%	4%	-7%
Cc1c(/C=N/NC(=O)c2cccnc2)c2ccccn2c1C(=O)c1ccc(F)cc1	.	9.3µM*	5.2µM*	-1%	10%	.
